# In PubChem BioAssay (Tox21):
# Inconclusive results are not listed. Where a call stands in place of a potency, no number is given. Calls of active or inactive are those of the source. Calls follow the shape of the full dose curve.
# Experiment: qHTS assay for small molecule disruptors of the mitochondrial membrane potential - cell viability (AID 720634);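 also: human HepG2 liver cancer cells; nearly all actives have a fitted effect of over 20% in size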
# Conditions: HepG2 viability, ATP luminescence (CellTiter-Glo), 1 h; series mostly up to 83.2 µM; activity change, negative = cytotoxicity: at the top concentration
# Description: U.S. Tox21 Program National Center for Advancing Translational Sciences [NCATS] NIH Chemical Genomics Center [NCGC] U.S. Environmental Protection Agency [EPA] National Institutes of Environmental Health Sciences [NIEHS] National Toxicology Program [NTP] U.S. Food and Drug Administration [FDA] Tox21 Assay Overview: Mitochondrial membrane potential (MMP), one of the parameters for mitochondrial function, is generated by mitochondrial electron transport chain that creates an electrochemical gradient by a series of redox reactions. This gradient drives the synthesis of ATP, a crucial molecule for various cellular processes. Measuring MMP in living cells is commonly used to assess the effect of chemicals on mitochondrial function; decreases in MMP can be detected using lipophilic cationic fluorescent dyes. […] The dye accumulates in the mitochondria of healthy cells as aggregates, with red fluorescence. The mitochondrial potential decreases and the dye could not accumulate in the mitochondria and remains in the cytoplasm in monomers, with green fluorescence. In addition to the mitochondrial potential assay, these cells were also used to test the cytotoxicity by determining the cell viability in the culture based on the quantitation of ATP present. The cytotoxicity was measured in the same assay well of MMP assay.
# Tox21 Assay Protocol Summary: 2,000 HepG2 cells in 5 uL/well were dispensed into black, clear-bottom 1536-well plates using a Multidrop Combi (Thermo Scientific) dispenser. The assay plates were incubated for an overnight at 37 C to allow cells to attach to the wells, followed by the transfer of 23 nL compound or DMSO vehicle by a pin tool (Kalypsys). The plates were incubated for 1 hr at 37 C and 5% CO2, followed by the addition of 5 uL of 2X m-MPI dye into each well using Flying Reagent Dispenser (Aurora Discovery) and then CellTiter-Glo reagent was added at 4 uL/well and incubated 30 min at room temperature. Then luminescence intensity was quantified on a ViewLux CCD-based plate reader.
SMILES,Potency,"activity change, negative = cytotoxicity"
CC(CCO)CC(C)(C)C (stereo not given),inactive,–
CCOCC(=O)O,inactive,–
C=CC(C)CCCC(C)(C)O (stereo not given),inactive,–
O=[N+]([O-])c1ccc2nc[nH]c2c1,inactive,–
O=C(O)c1ccccc1C(=O)O,inactive,–
N[C@H](Cc1c[nH]c2ccccc12)C(=O)O,inactive,–
CC(C)OP(=O)(CP(=O)(OC(C)C)OC(C)C)OC(C)C,–,-9.26% (inactive)
CC(CCl)OP(=O)(OC(C)CCl)OC(C)CCl (stereo not given),inactive,–
CCCCC(C=O)CC (stereo not given),inactive,–
CC(C)=CCl,inactive,–
C=CCc1ccc(OC)c(OC)c1,inactive,–
COc1ccccc1OCC(O)CO (stereo not given),inactive,–
CN/C(=C\[N+](=O)[O-])NCCSCc1csc(CN(C)C)n1,inactive,–
CCCCCCCCCCCCCCCCO,inactive,–
COC(=O)c1cccnc1,inactive,–
O=C1c2ccccc2CCc2ccccc21,–,-18.1% [at 95.3 µM] (inactive)
CC(C)OC(=O)COc1ccc(Cl)cc1Cl,inactive,–
CCc1ccccc1CC,inactive,–
CCCCCCC=O,inactive,–
CC(C)(C)c1cc(Cc2cc(C(C)(C)C)c(O)c(C(C)(C)C)c2)cc(C(C)(C)C)c1O,inactive,–

SMILES,Potency,"activity change, negative = cytotoxicity"
C=CCCCCCCCCC(=O)O,inactive,–
CC(C)CC(=O)CC(C)CC(C)C (stereo not given),inactive,–
O=C(O)c1ccc(C(=O)O)c(C(=O)O)c1,inactive,–
N#Cc1ccccc1,inactive,–
CC(=O)c1ccc(O)cc1,inactive,–
CN(C)c1ccc(Cc2ccc(N(C)C)cc2)cc1,inactive,–
OCc1ccccc1,inactive,–
CC(=O)CCC=C(C)C,inactive,–
COCCOC(=O)c1ccccc1C(=O)OCCOC,inactive,–
CN(C)c1ccc(O)c2c1C[C@H]1C[C@H]3[C@H](N(C)C)C(=O)C(C(N)=O)=C(O)[C@@]3(O)C(=O)C1=C2O,inactive,–
COc1ccc(C)cc1N,inactive,–
CNC(=S)N(C)C,inactive,–
O=C(OCC1CCC2OC2C1)C1CCC2OC2C1 (stereo not given),inactive,–
Nc1nc(N)nc(-c2ccccc2)n1,inactive,–
CCNc1cccc(C)c1,inactive,–
COc1cc(OC)c(C(=O)CCCN2CCCC2)c(OC)c1,inactive,–
CN(C)CCOC(=O)COc1ccc(Cl)cc1,inactive,–
c1ccc2c(c1)Cc1ccccc1-2,inactive,–
CC(C)c1cccc(C(C)C)c1,inactive,–
CC(=O)OC1CC(C)OC(C)O1 (stereo not given),inactive,–
